Out of some 13,000 compounds screened, about 3,200 (25%) showed an effect of 50% or more. Some of the results follow.

The term % Inhibition denotes the relative decrease from the control value, in per cent.

The test relates to P. falciparum stage V gametocytes. On the set-up: BacTiter-Glo ATP luminescence viability of purified stage V gametocytes in 384-well plates, per cent inhibition versus DMSO. As to conditions: 48 h, 5 µM; inhibitor.
Take `CCc1c(CCNCCCCCCNCCc2ccc(OC)cc2)ccc(OC)c1OC` [TCMDC-132050]: the “% Inhibition” value is reported as 110.1%.
`CC(C)C[C@H](Nc1ccnc(NCC2CCCCC2)n1)C(=O)NCCOc1ccccc1` [TCMDC-134712]: the “% Inhibition” value is on record as 15.38%.
As for `CN(CCC(O)c1ccc(Cl)c(Cl)c1)CC1CC1C(=O)c1ccccc1` (stereo not drawn) [TCMDC-136791], the “% Inhibition” value is given as 31.08%.
Consider `COc1ccc(Nc2nccc(N3CCC(NC(=O)C(C)c4ccc(Cl)cc4)CC3)n2)cc1` (stereo not drawn) [TCMDC-133633], for which the “% Inhibition” value is recorded as 29.63%.
For `FC(F)(F)c1ccc2[nH]c(-c3ccc(-c4cccc(CNCC5CCCO5)c4)cc3)nc2c1.O=C(O)C(F)(F)F` (stereo not drawn) [TCMDC-133095], the “% Inhibition” value turned out to be -18.46%.
As to `COc1cc(NC(=O)c2cc([N+](=O)[O-])ccc2NC(=O)CNC2CCCC(C)C2C)cc(OC)c1` (stereo not drawn) [TCMDC-125300], the “% Inhibition” value was -31.14%.
For the compound `Cc1noc(NC(=O)c2sc3ccccc3c2O)c1C` [TCMDC-124523], the “% Inhibition” value is on record as 7.208%.
Consider `Cc1cccc2[nH]c(-c3cccc(-c4cccc(NC(=O)c5ccncc5)c4)c3)nc12` [TCMDC-136965], for which the “% Inhibition” value is on record as -36.15%.
Take `CC(C)(C)NCc1cc(Nc2ccnc3cc(Cl)ccc23)ccc1F` [TCMDC-135909]: the “% Inhibition” value is listed as -17.74%.
Take `O=C(Nc1cccc(-c2cccc(-c3nc4ccccc4[nH]3)c2)c1)c1csnn1` [TCMDC-136898]: the “% Inhibition” value is reported as 1.573%.
Turning to `FC(F)(F)c1ccc2c(NCCc3ccccc3)ccnc2c1` [TCMDC-138552], the “% Inhibition” value was -21.17%.
Under `O=S(=O)(NCCN1CCCC1)c1ccc(-c2ccccc2CNC2Cc3ccccc3C2)cc1` [TCMDC-132210] stands 61.07%.
As for `OC(CNC1CCCCC1)Cn1c2ccc(I)cc2c2cc(I)ccc21` (stereo not drawn) [TCMDC-124074], the “% Inhibition” value was 101.6%.
Under `CCn1c(-c2nonc2N)nc2c(-c3cccc(Cl)c3)ncc(OCCCNCCc3cnc[nH]3)c21` [TCMDC-135919] stands 106.8%; under `O=C(NCC1CCN(Cc2cccc(C(F)(F)F)c2)C1)c1cc(-c2cccc(Cl)c2)cs1` (stereo not drawn) [TCMDC-134485], 50.21%.
For `Cc1ccc(Nc2nc(C)cc(Nc3cccc(NS(C)(=O)=O)c3)n2)cc1` [TCMDC-133449], the “% Inhibition” value is given as 22.69%.
As to `CNCC(C)(C)c1nc(-c2ccc(Cl)c(O)c2)c(-c2ccncc2)[nH]1` [TCMDC-140762], the “% Inhibition” value is recorded as -81.65%.
As for `CCCCN(Cc1cc(Cl)c(OCC)c(OC)c1)c1ccc(C(O)(C(F)(F)F)C(F)(F)F)cc1` [TCMDC-135622], the “% Inhibition” value is on record as 2.509%.
To `COc1ccc2nccc(N(C)CC3(O)CCC(NCc4cc5c(cn4)OCCO5)CC3)c2n1` (stereo not drawn) [TCMDC-134497] belongs 30.63%.
In the case of `O=C(/C=C/c1ccc(Cl)c(Cl)c1)NCCCCCN1CCC(NC(=O)Nc2ccccc2F)CC1` [TCMDC-139386], the “% Inhibition” value is reported as -2.666%.
`CCNc1cc(C(=O)N[C@@H](Cc2ccc(F)c(F)c2)[C@H](O)CNCc2cccc(OC)c2)cc(N2CCCCS2(=O)=O)c1` [TCMDC-135059]: the “% Inhibition” value is reported as -18.05%.
Regarding `O=C(NCCN1CCOCC1)c1ccc(CNC(=O)c2ccc(O)c(-c3ccc(Cl)c(Cl)c3)c2)cc1` [TCMDC-140852], the “% Inhibition” value is reported as 5.208%.
As for `COc1ccc2nc(C)cc(NCc3cccc4ccccc34)c2c1.Cl` [TCMDC-138974], the “% Inhibition” value was -17.8%.
For `COc1ccc2c(CNCCCCCCNCc3c(OC)ccc4cc(OC)ccc34)c(OC)ccc2c1` [TCMDC-137300], the “% Inhibition” value came to 117.1%.
For the compound `COc1ccc(S(=O)(=O)NC2CCN(CCNC(=O)Nc3cc(C)nc4ccccc34)C2)cc1` (stereo not drawn) [TCMDC-136141], the “% Inhibition” value came out at -35.07%.
`O=C(Nc1cccc(CN2CCCN(Cc3ccc(O)cc3)CC2)c1)c1cccc(F)c1` [TCMDC-141816]: the “% Inhibition” value is on record as -13.75%.
With `CN1CCN(C(C(=O)NCc2cc(Cl)cc(Cl)c2)c2ccccc2-c2ccsc2)CC1` (stereo not drawn) [TCMDC-135388], the “% Inhibition” value came out at 68.05%.
Under `Cc1c(C)c2c(c(C)c1O)CC[C@](C)(C(=O)N1CCC(CCN3CCC(c4c[nH]c5ccccc45)CC3)CC1)O2` [TCMDC-139891] stands 102.8%.
On to `Cc1cccc2[nH]c(-c3cccc(-c4ccc(NC(=O)C(C)CN(C)C)cc4)c3)nc12` (stereo not drawn) [TCMDC-137111], for which the “% Inhibition” value is 95.4%.
Turning to `O=C(NCCN1CCCC1)c1cccc(-c2ccc(-c3nc4ccccc4[nH]3)cc2)c1` [TCMDC-132324], the “% Inhibition” value is reported as -2.761%.
`O=C(/C=C/c1ccc(-c2ccccc2)cc1)NCCCCCN1CCC(c2c[nH]c3ccccc23)CC1` [TCMDC-139210]: the “% Inhibition” value was determined as 111.8%.
As for `COc1ccc(-c2cnc3ccc(NCc4ccc(S(N)(=O)=O)cc4)nn23)cc1` [TCMDC-136687], the “% Inhibition” value is on record as 45.37%.
Take `CC[C@H](C)CNC(=O)c1ccnc(-c2ccc(CNCCCc3ccccc3)cc2)c1` [TCMDC-134251]: the “% Inhibition” value amounted to 81.79%.
Under `Cc1cccc2[nH]c(-c3ccc(-c4ccc(CNCCN5CCNCC5)cc4)s3)nc12` [TCMDC-132870] stands 77.87%; under `Cc1cc(CNCCCCCCCNCc2ccc(Cl)cc2)ccc1O` [TCMDC-140417], -6.741%; under `O=C(Nc1cccc(Cl)c1)c1cnc(N2CCN(c3ccncc3)CC2)c(Cl)c1` [TCMDC-134600], 12.94%.
In the case of `CC(CNC1CCN(CCn2c(=O)ccc3ccc(F)cc32)CC1)c1ccccc1` (stereo not drawn) [TCMDC-135136], the “% Inhibition” value is 3.185%.
Under `CC[C@H](C)CNC(=O)c1cncc(-c2cccc(CNCCCc3ccccc3)c2)c1` [TCMDC-134221] stands 19.08%; under `NC(=O)c1ccc(NCC(=O)Nc2cccc(-c3cccc(-c4nc5ccc(C(F)(F)F)cc5[nH]4)c3)c2)cc1` [TCMDC-132164], -17.45%.
For the compound `c1ccc2c(c1)ncc1c3ccccc3[nH]c21` [TCMDC-131258], the “% Inhibition” value is recorded as -7.104%.
Regarding `CC[C@H]1CN2CC[C@@H]1C[C@H]2[C@H](O)c1cc(N2CCSCC2)nc2ccc(OC)cc12` [TCMDC-141424], the “% Inhibition” value is on record as 79.98%.
Turning to `C[C@@H](N=C(Nc1ccc(C#N)cc1O)Nc1ccccc1Cl)c1ccc(Br)cc1` [TCMDC-140257], the “% Inhibition” value is listed as -91.02%.

Values taken from publication PMC4552634, “A New Set of Chemical Starting Points with Plasmodium falciparum Transmission-Blocking Potential for Antimalarial Drug Discovery” (PLoS ONE, 2015).
